# Source: PubChem BioAssay (NCI)
# Compounds without any hit were thinned out: in the full panel of roughly 83,000, 20% have a hit.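 A percent growth of 40 corresponds to 60% growth inhibition; 0 means no net growth; -100 means all cells died. Active threshold: below 10.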 Values without a mark were called inactive. Active and inactive are the calls of the source.
# Test system: HCT-15 colon
# Test: NCI-60 one-dose screen, 48 h (100 = growth as untreated, 0 = no growth, -100 = all killed)
# Conditions: 10 µM
# Procedure: Growth inhibition of the HCT-15 human tumor cell line is measured as a screen for anti-cancer activity. Cells are grown in 96 well plates and exposed to the test compound for 48 hours. Compounds are tested at a single concentration, which is 10^-5 M for most compounds. The reported endpoint is percent growth (GI% or GIPRCNT), where numbers from 0 - 100% represent growth inhibition, and numbers from -100% - 0 represent cell death. For example, a value of 40 represents 60% growth inhibition. A value of 0 means no net growth occurred over the course of the experiment. A value of -40 indicates 40% of cells at the beginning of the experiment died by the end of the experiment. A value of -100 means all cells are dead at the end of the experiment.
# NCI-60 Human Tumor Cell Lines Screen was performed using the standard one-dose NCI protocol, which is described in more detail at https://dtp.cancer.gov/discovery_development/nci-60/default.htm.
# Compounds with GIPRCNT values below 10 were considered active. Activity score was based on GIPRCNT using the following formula: […]
# Score is 0 for GIPRCNT values of 100 or above, 50 for GIPRCNT values of 0, and 100 for GIPRCNT values of -100.
row,Compound,growth
1,Cc1ccccc1C1=N[C@@H](Cc2ccccc2)C(=O)c2c(nc3ccccn23)N1,100%
2,NCCNc1ccc2cc(-c3nc4ccccc4[nH]3)c(=O)oc2c1,79.4%
3,C=C[C@]1(C)C=C2C(=O)[C@@]3(O)OC(=O)[C@@]4(CCCC(C)(C)[C@H]34)[C@@]2(O)CC1,-30.5% (active)
4,COc1cccc(-c2nnc(COc3ccc(-c4nc5ccccc5[nH]4)cc3OC)o2)c1,78.3%
5,COc1cc2nc(Sc3sc(N)nc3C)n(-c3ccc(Oc4ccccc4)cc3)c(=O)c2cc1OC,79.9%
6,N#CN1CC[C@H](C(=O)Nc2ncc(-c3ccccc3)s2)C1,3.19% (active)
7,O=C(O)c1cc(C(F)(F)F)cc(C(F)(F)F)c1,104%
8,O=S(=O)(NC1c2ccccc2Oc2ccccc21)c1ccccc1,91.8%
9,COc1ccc(-c2nsc3c2NC(=O)CC3c2ccc(Cl)cc2)cc1 (stereo not given),86.3%
10,C#CCNCCN1C(=O)c2ccc3c4c(ccc(c24)C1=O)C(=O)N(CCNCC#C)C3=O,19.5%
11,COCc1cc2c(cc1Br)OCO2,100%
12,O=c1cc(CSc2nnc(-c3ccccc3)n2-c2ccc(F)cc2)c2ccc3ccccc3c2o1,98.2%
13,O=C(c1ccccc1)C(Sc1ccccc1)c1ccccc1 (stereo not given),60.7%
14,COC(=O)c1cnc2c(c1)Oc1ccc(Cl)cc1-c1cc(C)nn1-2,87.3%
15,Cc1cc(C)c(C(=O)OC(C)CNC2CCCCC2)c(C)c1 (stereo not given),97.5%
16,CCOC(=O)C(=O)Cc1cccnn1,102%
17,O=C1CC[C@@H](C(=O)N[C@H]2CSSC[C@@H](C(=O)N/C=C/c3ccc(O)cc3)NC(=O)[C@H](Cc3ccccc3)NC(=O)[C@@H]3CCCN3C(=O)[C@@H]3CCCN3C2=O)N1,97%
18,COc1cc(OC)cc(N2CCN(C(=O)Nc3nc4cc(F)ccc4nc3OC)CC2)c1,7.06% (active)
19,N/C(=N\O)c1cn(C2OC(CO)C(O)C2O)c2ncnc(N)c12 (stereo not given),7.46% (active)
20,COc1ccc(C(=O)c2sc3nc(-c4cccs4)ccc3c2N)cc1OC,37.4%

row,Compound,growth
1,COc1cccc2c1C(=O)c1c(O)c3c(c(O)c1C2=O)C[C@@](O)(C(=O)COC(=O)c1cccnc1)C[C@@H]3OC1CC(N)C(O)C(C)O1 (stereo not given in full),32.9%
2,CCOC(=O)c1cc2c(n1Cc1ccccc1)-c1oncc1CC2,65.3%
3,COc1cc(CSc2nc3ccc(C)cc3c(=O)n2Cc2ccccc2)cc(OC)c1OC,29.2%
4,O=C(Nc1cccc(Cl)c1)OCC(COC(=O)Nc1cccc(Cl)c1)(COC(=O)Nc1cccc(Cl)c1)[N+](=O)[O-],22.6%
5,CN(C1c2ccccc2Oc2ccccc21)S(=O)(=O)c1cc(Cl)ccc1Cl,33.8%
6,O=C(CCCC(=O)N/N=C/c1cc(Cl)ccc1O)N/N=C\c1cc(Cl)ccc1O,28.1%
7,COc1cccc2c1O/C(=C\c1ncc([N+](=O)[O-])n1C)C2=O,5.88% (active)
8,CNC(=O)c1cc(Oc2ccc(NC(=O)Nc3ccc(Cl)c(C(C)(C)C)c3)c(F)c2)ccn1,38.9%
9,COc1ccc(COC(=O)CC(C)C)cc1,105%
10,NC(=O)C1CCCN(Cc2c[nH]c3ccccc23)C1 (stereo not given),102%
11,C[C@@H]1C(=O)N(C[C@H](Cc2ccccc2)NC(=O)OCc2ccccc2)[C@]1(Cc1ccccc1)C(=O)OCc1ccccc1,39.3%
12,CCOC(=O)c1ccc(NC(=O)Nc2nncs2)cc1,17.5%
13,COc1ccc(S(=O)(=O)Nc2cc(/C=C\c3cc(OC)c(OC)c(OC)c3)ccc2OC)cc1,7.86% (active)
14,COc1ccc(-c2cc(=O)n(-c3nc4ccccc4[nH]3)[nH]2)cc1OC,32%
15,O=C(NC1CCCC1)c1ccc(N2CCC(NCc3cccc(C(F)(F)F)c3)CC2)cc1,77.8%
16,CC(C)c1ncc(CO)n1Cc1c(Cl)cccc1Cl,97.7%
17,Nc1ncncc1-c1ccc(F)cc1,103%
18,COc1ccc(-c2n/c(=C\c3c(O)[nH]c4ccccc34)cc3c2=Nc2ccccc2-3)cc1,1.23% (active)
19,CC(=O)Oc1c(C)c(C)c2c(c1C)CCC(C)(CC(=O)OCCCCCCCCCCC[P+](c1ccccc1)(c1ccccc1)c1ccccc1)O2 (stereo not given),-69.3% (active)
20,O=C(COc1ccc(Cl)cc1Cl)Oc1coc(CSc2nc3ccccc3s2)cc1=O,103%
